# Results: PubChem BioAssay (EPA / NIEHS)
# Inconclusive results are not listed. The source made the active and inactive calls. The calls were made as follows, unless noted: active = hit-call score of the fitted dose curve at least 0.9, where 1 is the maximum; inconclusive = response in the unintended direction; inactive = score below 0.9.
# Assays:
# [1] = ATG_CRE_CIS: Attagene CIS-FACTORIAL HepG2 Assay for human cAMP Responsive Element (CRE) binding protein 3 (AID 2282926; active = hit-call score of the fitted dose curve at least 0.9, where 1 is the maximum; inactive = score below 0.9); conditions: HepG2 CRE cis-reporter, Attagene multiplexed mRNA; actives raise or lower the signal
# How it was run: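 Endogenous transcription factor activity read via CRE-regulated reporter transcripts in transfected HepG2 cells. After 24 h exposure, RNA was reverse-transcribed, amplified, fluorescently labelled and sized by capillary electrophoresis; gain or loss fitted against DMSO.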
# [2] = ATG_DR4_LXR_CIS: Attagene CIS-FACTORIAL HepG2 Assay for human Liver X Receptor (LXR), DR4 submotif (AID 2282929; active = hit-call score of the fitted dose curve at least 0.9, where 1 is the maximum; inactive = score below 0.9); conditions: HepG2 Attagene DR4 cis-reporter, mRNA transcription; actives raise or lower the signal
# How it was run: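 Fluorescence intensity of labelled reporter cDNA fragments, separated by capillary electrophoresis, gives the signal. HepG2 cells bearing cis-regulated reporter constructs were treated 24 h; activity fitted bidirectionally relative to DMSO negative control.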
# [3] = ATG_AP_2_CIS: Attagene CIS-FACTORIAL HepG2 Assay for human Activator Protein 2 (AP-2) (AID 2282932; active = hit-call score of the fitted dose curve at least 0.9, where 1 is the maximum; inactive = score below 0.9); conditions: HepG2 AP-2 cis-reporter, Attagene transcription factor profiling; actives raise or lower the signal
# How it was run: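 Assay in transfected HepG2 with promoter-regulated reporters, 24 h incubation after dosing. Signal is reporter mRNA fluorescence (RT-PCR, capillary electrophoresis), analysed for both increases and decreases relative to DMSO controls.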
# [4] = ATG_BRE_CIS: Attagene CIS-FACTORIAL HepG2 Assay for human Bone Morphogenetic Protein (BMP) Response Element (BRE) (AID 2282933; active = hit-call score of the fitted dose curve at least 0.9, where 1 is the maximum; inactive = score below 0.9); conditions: HepG2 BMP response element reporter, Attagene transcription factor profiling; actives raise or lower the signal
# How it was run: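 Transient MRTU transfection of human HepG2 liver cells; 24 h compound treatment; total RNA isolated, reverse-transcribed, PCR-amplified, 6-FAM labelled, HpaI-cut, capillary electrophoresis. DMSO = negative control/baseline, bidirectional fit.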
# [5] = target: Transcription factor E2F1 (Homo sapiens) (UniProt Q01094); experiment: ATG_E2F_CIS: Attagene CIS-FACTORIAL HepG2 Assay for human E2F Transcription Factor 1 (AID 2282935; active = hit-call score of the fitted dose curve at least 0.9, where 1 is the maximum; inactive = score below 0.9); conditions: HepG2 Attagene cis-reporter, E2F reporter RNA transcripts; actives raise or lower the signal
# How it was run: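 In this cis-factorial format, endogenous factor activity drives transfected reporters in HepG2; transcripts collected at 24 h are quantified by fluorescence after RT-PCR and capillary separation.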
# [6] = ATG_E_Box_CIS: Attagene CIS-FACTORIAL HepG2 Assay for human Enhancer Box (E-box) (AID 2282936; active = hit-call score of the fitted dose curve at least 0.9, where 1 is the maximum; inactive = score below 0.9); conditions: HepG2 E-box cis-reporter transcription, actives raise or lower the signal
# How it was run: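 Measured 24 h post-dosing in HepG2 cells transfected with multiple cis-regulated reporter units, signal being reporter mRNA induction detected by fluorescent RT-PCR with capillary electrophoresis; gain or loss fitted against DMSO.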
# [7] = ATG_M_19_CIS: Attagene CIS-FACTORIAL HepG2 Assay for M19 Transcription Factor (Internal Marker) (AID 2282939; active = hit-call score of the fitted dose curve at least 0.9, where 1 is the maximum; inactive = score below 0.9); conditions: HepG2 Attagene CIS-FACTORIAL M19 internal marker reporter; actives raise or lower the signal
# How it was run: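 Transfect HepG2 with MRTU reporter library → dose chemical, 24 h → isolate total RNA, reverse-transcribe with oligo(dT) → PCR, 6-FAM label, HpaI cut (2 h, 37 C) → capillary electrophoresis. Bidirectional fit vs DMSO.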
# [8] = ATG_Ets_CIS: Attagene CIS-FACTORIAL HepG2 Assay for human Erythroblast Transformation Specific (ETS) (AID 2282941; active = hit-call score of the fitted dose curve at least 0.9, where 1 is the maximum; inactive = score below 0.9); conditions: HepG2 ETS cis-reporter transcription, actives raise or lower the signal
# How it was run: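 Bidirectional fit versus DMSO of reporter mRNA signal, detected by RT-PCR and capillary electrophoresis in HepG2 cells transiently transfected with cis-element reporters and dosed 24 h.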
# [9] = target: Hepatocyte nuclear factor 3-beta (Homo sapiens) (UniProt Q9Y261); experiment: ATG_FoxA2_CIS: Attagene CIS-FACTORIAL HepG2 Assay for human Forkhead box A2 (FOXA2) (AID 2282942; active = hit-call score of the fitted dose curve at least 0.9, where 1 is the maximum; inactive = score below 0.9); conditions: HepG2 cis-reporter transcription factor activity, 24 h; actives raise or lower the signal
# How it was run: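 Reporter transcript induction is measured by fluorescence after capillary electrophoresis of RT-PCR products from HepG2 cells exposed 24 h. Cis-regulated reporter units report endogenous factor activity; curves fitted both directions against DMSO.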
# [10] = ATG_FoxO_CIS: Attagene CIS-FACTORIAL HepG2 Assay for human Forkhead box O (FoxO) (AID 2282943; active = hit-call score of the fitted dose curve at least 0.9, where 1 is the maximum; inactive = score below 0.9); conditions: HepG2 Attagene cis-reporter, FoxO element, mRNA; actives raise or lower the signal
# How it was run: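 Values reflect reporter mRNA induction or loss in HepG2 cells 24 h post-dosing, fitted bidirectionally with DMSO as negative control and baseline. Detection used RT-PCR and fluorescence capillary electrophoresis.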
# [11] = ATG_GATA_CIS: Attagene CIS-FACTORIAL HepG2 Assay for human GATA Binding Protein (AID 2282944; active = hit-call score of the fitted dose curve at least 0.9, where 1 is the maximum; inactive = score below 0.9); conditions: HepG2 GATA cis-element reporter, Attagene multiplex mRNA; actives raise or lower the signal
# How it was run: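 Transient MRTU transfection, HepG2, 24 h compound exposure. Total RNA → oligo(dT) RT → PCR → 6-FAM primer extension → HpaI cut → CE. Bidirectional fit vs DMSO.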
# [12] = ATG_M_32_CIS: Attagene CIS-FACTORIAL HepG2 Assay for M32 Transcription Factor (Internal Marker) (AID 2282949; active = hit-call score of the fitted dose curve at least 0.9, where 1 is the maximum; inactive = score below 0.9;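 also: background control marker of the multiplexed CIS panel rather than a real target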); conditions: HepG2 Attagene cis-factorial M32 reporter, mRNA; actives raise or lower the signal
# How it was run: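 Using DMSO as baseline, bidirectional curve fits were applied to reporter mRNA signals. These came from transiently transfected HepG2 cells exposed for 24 h, with RNA analysed by RT-PCR, FAM primer extension, HpaI digestion and CE.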
# [13] = target: Heat shock factor protein 1 (Homo sapiens) (UniProt Q00613); experiment: ATG_HSE_CIS: Attagene CIS-FACTORIAL HepG2 Assay for human Heat Shock Transcription Factor 1 (HSE) (AID 2282953; active = hit-call score of the fitted dose curve at least 0.9, where 1 is the maximum; inactive = score below 0.9); conditions: HepG2 HSE cis-reporter, Attagene RNA transcription; actives raise or lower the signal
# How it was run: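 HepG2, transient MRTU transfection, cis-promoter reporters (endogenous TF activity). 24 h compound. RNA → oligo(dT) RT → PCR → 6-FAM primer extension → HpaI cut → CE. Bidirectional fit vs DMSO.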
# [14] = ATG_PXRE_CIS: Attagene CIS-FACTORIAL HepG2 Assay for human Pregnane X Receptor Element (PXRE) (AID 2282957; active = hit-call score of the fitted dose curve at least 0.9, where 1 is the maximum; inactive = score below 0.9); conditions: HepG2 Attagene CIS-FACTORIAL PXRE reporter, mRNA; actives raise or lower the signal
# How it was run: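 Reporter transcripts under endogenous PXR-responsive cis-regulation quantified from total RNA of transfected HepG2 cells 24 h post-dosing, via RT-PCR with fluorescent primer extension and capillary electrophoresis. Gain or loss of signal fitted against DMSO baseline.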
# [15] = ATG_Sox_CIS: Attagene CIS-FACTORIAL HepG2 Assay for human SRY-box transcription factor (SOX) (AID 2282960; active = hit-call score of the fitted dose curve at least 0.9, where 1 is the maximum; inactive = score below 0.9); conditions: HepG2 Attagene cis-factorial SOX reporter, mRNA; actives raise or lower the signal
# How it was run: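 Measures mRNA induction of a SOX1-associated reporter in HepG2 after 24 h dosing. Fluorescently labelled RT-PCR fragments are separated by capillary electrophoresis, and gain or loss relative to DMSO control is fitted.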
# [16] = target: Transcription factor Sp1 (Homo sapiens) (UniProt P08047); experiment: ATG_Sp1_CIS: Attagene CIS-FACTORIAL HepG2 Assay for human Specificity Protein 1 (Sp1) (AID 2282961; active = hit-call score of the fitted dose curve at least 0.9, where 1 is the maximum; inactive = score below 0.9); conditions: HepG2 Sp1 cis-reporter transcription, actives raise or lower the signal
# How it was run: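 Cells: HepG2, transiently transfected with cis-regulated multiplexed reporters. Exposure: 24 h. Detection: reporter transcripts amplified, fluorescently labeled, restriction-digested and sized by capillary electrophoresis. Analysis: bidirectional fit relative to DMSO.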
# [17] = ATG_SREBP_CIS: Attagene CIS-FACTORIAL HepG2 Assay for human Sterol Regulatory Element Binding (SREBP) (AID 2282962; active = hit-call score of the fitted dose curve at least 0.9, where 1 is the maximum; inactive = score below 0.9); conditions: HepG2 Attagene cis-factorial SREBP reporter, mRNA; actives raise or lower the signal
# How it was run: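 In this cis-format assay, HepG2 liver cells express reporters controlled by promoter elements responsive to native transcription factors. Exposure lasts 24 h; reporter mRNA fluorescence from capillary electrophoresis gives the signal, fitted bidirectionally against DMSO.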
# [18] = target: Signal transducer and activator of transcription 3 (Homo sapiens) (UniProt P40763); experiment: ATG_STAT3_CIS: Attagene CIS-FACTORIAL HepG2 Assay for human Signal Transducer and Activator of Transcription 3 (STAT3) (AID 2282963; active = hit-call score of the fitted dose curve at least 0.9, where 1 is the maximum; inactive = score below 0.9); conditions: HepG2, Attagene cis-factorial STAT3 reporter transcription; actives raise or lower the signal
# How it was run: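 Uses human liver HepG2 transiently carrying cis-regulated reporter transcription units. Following 24 h dosing, reporter mRNA induction was detected by RT-PCR and capillary electrophoresis, analysed bidirectionally versus DMSO.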
# [19] = ATG_TA_CIS: Attagene CIS-FACTORIAL HepG2 Assay for human TA Basal Promoter (AID 2282964; active = hit-call score of the fitted dose curve at least 0.9, where 1 is the maximum; inactive = score below 0.9); conditions: HepG2 Attagene CIS-factorial TA basal promoter reporter; actives raise or lower the signal
# How it was run: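 Read-out: fluorescent reporter-transcript fragments resolved by capillary electrophoresis after RT-PCR and HpaI digestion. Source: HepG2 cells carrying transiently transfected multi-reporter cis constructs, treated 24 h. Endpoint fitted bidirectionally relative to DMSO.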
# [20] = target: Androgen receptor (Homo sapiens) (UniProt P10275); experiment: ATG_AR_TRANS: Attagene TRANS-FACTORIAL HepG2 Assay for human Androgen Receptor (AR) (AID 2282973); conditions: HepG2 Attagene TRANS-FACTORIAL AR reporter transcription
# How it was run: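 Transcriptional activity of an exogenous AR–Gal4 fusion read as GAL4-UAS reporter transcript levels in transfected human HepG2 cells after 24 h dosing. Detection via RT-PCR, 6-FAM labelling, HpaI digest and capillary electrophoresis; increase over DMSO baseline.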
# Androgen receptor (Homo sapiens), sequence (P10275 whole entry, looked up, the tested form may be a part): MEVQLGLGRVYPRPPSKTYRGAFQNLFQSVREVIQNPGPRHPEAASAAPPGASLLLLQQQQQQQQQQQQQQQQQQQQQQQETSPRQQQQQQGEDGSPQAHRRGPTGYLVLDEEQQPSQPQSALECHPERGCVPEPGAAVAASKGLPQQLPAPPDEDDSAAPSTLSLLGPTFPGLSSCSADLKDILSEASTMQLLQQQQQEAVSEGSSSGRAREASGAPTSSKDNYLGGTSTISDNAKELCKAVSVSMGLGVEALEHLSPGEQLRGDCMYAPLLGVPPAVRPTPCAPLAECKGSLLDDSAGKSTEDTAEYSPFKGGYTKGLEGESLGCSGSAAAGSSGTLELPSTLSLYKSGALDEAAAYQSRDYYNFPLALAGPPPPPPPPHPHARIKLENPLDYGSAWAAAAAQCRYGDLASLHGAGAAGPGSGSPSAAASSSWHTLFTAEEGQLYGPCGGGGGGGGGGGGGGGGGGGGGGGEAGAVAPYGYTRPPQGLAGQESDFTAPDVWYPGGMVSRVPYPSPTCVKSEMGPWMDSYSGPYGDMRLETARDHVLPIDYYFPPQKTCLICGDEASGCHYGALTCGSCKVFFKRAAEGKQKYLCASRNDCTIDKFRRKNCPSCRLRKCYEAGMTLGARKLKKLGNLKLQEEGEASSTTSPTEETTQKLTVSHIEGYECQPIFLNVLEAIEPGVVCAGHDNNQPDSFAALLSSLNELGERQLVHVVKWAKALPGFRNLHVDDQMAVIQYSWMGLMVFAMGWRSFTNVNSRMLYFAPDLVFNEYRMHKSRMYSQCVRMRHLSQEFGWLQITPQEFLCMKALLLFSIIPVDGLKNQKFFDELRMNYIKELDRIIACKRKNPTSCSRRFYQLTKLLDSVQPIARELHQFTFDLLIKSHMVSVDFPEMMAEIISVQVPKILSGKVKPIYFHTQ
# Hepatocyte nuclear factor 3-beta (Homo sapiens), sequence (Q9Y261 whole entry, looked up): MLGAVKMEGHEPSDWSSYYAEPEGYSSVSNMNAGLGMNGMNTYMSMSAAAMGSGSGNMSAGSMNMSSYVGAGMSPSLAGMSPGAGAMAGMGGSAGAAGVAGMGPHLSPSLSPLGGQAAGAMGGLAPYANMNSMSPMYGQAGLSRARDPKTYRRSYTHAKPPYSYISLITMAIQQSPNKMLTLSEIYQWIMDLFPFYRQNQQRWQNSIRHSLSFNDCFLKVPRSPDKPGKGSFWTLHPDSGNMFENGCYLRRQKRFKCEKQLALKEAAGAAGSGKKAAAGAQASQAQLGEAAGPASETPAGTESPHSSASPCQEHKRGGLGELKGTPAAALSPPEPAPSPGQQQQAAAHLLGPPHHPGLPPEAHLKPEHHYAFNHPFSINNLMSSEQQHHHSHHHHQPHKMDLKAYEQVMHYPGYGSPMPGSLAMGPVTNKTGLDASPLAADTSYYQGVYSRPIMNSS
# Heat shock factor protein 1 (Homo sapiens), sequence (Q00613 whole entry, looked up): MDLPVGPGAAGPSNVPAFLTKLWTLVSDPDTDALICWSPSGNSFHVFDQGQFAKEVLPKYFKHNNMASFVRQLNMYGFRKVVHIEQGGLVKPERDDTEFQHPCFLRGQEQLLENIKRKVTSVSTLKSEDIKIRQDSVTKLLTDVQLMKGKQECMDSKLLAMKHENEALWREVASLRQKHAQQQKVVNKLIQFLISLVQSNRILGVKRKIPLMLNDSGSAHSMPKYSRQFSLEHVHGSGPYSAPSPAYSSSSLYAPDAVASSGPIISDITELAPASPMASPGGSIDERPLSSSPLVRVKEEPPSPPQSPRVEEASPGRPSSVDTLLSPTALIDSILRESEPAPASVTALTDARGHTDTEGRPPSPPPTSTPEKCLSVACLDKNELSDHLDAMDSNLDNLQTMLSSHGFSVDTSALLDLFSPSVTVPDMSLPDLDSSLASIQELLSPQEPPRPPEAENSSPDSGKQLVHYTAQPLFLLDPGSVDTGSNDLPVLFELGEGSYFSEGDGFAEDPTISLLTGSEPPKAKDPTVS
# Transcription factor E2F1 (Homo sapiens), sequence (Q01094 whole entry, looked up): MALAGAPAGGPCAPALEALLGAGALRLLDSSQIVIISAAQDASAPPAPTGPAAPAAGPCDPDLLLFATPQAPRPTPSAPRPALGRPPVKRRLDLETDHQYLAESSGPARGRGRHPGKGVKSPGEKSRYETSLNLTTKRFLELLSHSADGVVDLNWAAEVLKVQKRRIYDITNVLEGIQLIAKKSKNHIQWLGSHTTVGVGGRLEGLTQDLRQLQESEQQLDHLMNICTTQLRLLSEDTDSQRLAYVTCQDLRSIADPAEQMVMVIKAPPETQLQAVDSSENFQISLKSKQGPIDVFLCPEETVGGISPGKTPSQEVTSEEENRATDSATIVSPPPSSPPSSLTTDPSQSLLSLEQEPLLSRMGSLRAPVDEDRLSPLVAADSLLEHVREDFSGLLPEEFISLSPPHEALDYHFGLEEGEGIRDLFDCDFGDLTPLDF
# Transcription factor Sp1 (Homo sapiens), sequence (P08047 whole entry, looked up): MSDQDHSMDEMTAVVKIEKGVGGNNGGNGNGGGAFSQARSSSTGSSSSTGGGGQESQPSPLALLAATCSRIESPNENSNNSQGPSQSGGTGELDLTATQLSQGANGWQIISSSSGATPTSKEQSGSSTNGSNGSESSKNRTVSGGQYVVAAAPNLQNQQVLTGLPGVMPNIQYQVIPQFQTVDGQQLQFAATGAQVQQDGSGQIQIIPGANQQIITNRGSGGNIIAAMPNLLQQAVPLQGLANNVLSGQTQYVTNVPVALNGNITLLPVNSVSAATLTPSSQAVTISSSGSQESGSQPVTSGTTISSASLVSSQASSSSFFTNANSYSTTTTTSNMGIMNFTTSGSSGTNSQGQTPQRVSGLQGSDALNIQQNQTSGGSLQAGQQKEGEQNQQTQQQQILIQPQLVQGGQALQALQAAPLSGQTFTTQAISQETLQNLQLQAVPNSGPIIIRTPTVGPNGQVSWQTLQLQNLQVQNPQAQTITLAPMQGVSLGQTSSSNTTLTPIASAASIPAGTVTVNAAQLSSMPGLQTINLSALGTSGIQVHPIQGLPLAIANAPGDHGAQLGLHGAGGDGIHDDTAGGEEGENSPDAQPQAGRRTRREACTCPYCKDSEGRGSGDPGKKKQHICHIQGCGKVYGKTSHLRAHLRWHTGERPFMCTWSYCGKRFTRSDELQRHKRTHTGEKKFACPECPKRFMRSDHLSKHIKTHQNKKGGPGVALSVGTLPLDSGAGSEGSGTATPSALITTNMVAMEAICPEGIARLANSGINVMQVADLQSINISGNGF
# Signal transducer and activator of transcription 3 (Homo sapiens), sequence (P40763 whole entry, looked up): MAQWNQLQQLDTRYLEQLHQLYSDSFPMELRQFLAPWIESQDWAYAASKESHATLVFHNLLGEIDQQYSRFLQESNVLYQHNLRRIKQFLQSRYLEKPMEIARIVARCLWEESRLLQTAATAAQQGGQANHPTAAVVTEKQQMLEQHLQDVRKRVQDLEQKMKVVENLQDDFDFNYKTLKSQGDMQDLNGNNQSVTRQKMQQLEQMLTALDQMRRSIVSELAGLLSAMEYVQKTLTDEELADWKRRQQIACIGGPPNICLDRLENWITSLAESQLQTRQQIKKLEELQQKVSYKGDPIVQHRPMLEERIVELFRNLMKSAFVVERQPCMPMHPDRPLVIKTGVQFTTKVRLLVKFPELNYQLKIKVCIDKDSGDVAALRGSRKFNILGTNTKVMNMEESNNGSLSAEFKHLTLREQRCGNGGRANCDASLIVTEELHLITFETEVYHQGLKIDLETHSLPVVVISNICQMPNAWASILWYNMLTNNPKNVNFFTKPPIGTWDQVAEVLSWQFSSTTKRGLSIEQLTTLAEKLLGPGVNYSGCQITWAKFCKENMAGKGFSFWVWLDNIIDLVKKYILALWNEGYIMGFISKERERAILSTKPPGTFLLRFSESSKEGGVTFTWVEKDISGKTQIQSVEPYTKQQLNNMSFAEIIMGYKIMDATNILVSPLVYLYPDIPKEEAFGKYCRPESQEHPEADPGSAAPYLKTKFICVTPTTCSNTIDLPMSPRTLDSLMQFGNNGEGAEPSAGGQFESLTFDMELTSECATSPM
smiles,measurement,setting,value
c1ccc(Nc2ccc3ccccc3c2)cc1,outcome,[1],inactive
same,AC50,[2],20.6 µM (active)
same,outcome,[3],inactive
same,outcome,[4],inactive
same,outcome,[5],inactive
same,outcome,[6],inactive
same,outcome,[7],inactive
same,outcome,[8],inactive
same,outcome,[9],inactive
same,outcome,[10],inactive
same,outcome,[11],inactive
same,outcome,[12],inactive
same,outcome,[13],inactive
same,AC50,[14],10.3 µM (active)
same,outcome,[15],inactive
same,outcome,[16],inactive
same,outcome,[17],inactive
same,outcome,[18],inactive
same,outcome,[19],inactive
COC(=O)C(F)(F)C(F)(F)C(F)(F)C(F)(F)C(F)(F)F,outcome,[20],inactive
C=CC(C)(C)O,outcome,[20],inactive
CC(C)c1ccc2cc(C(C)C)ccc2c1,outcome,[20],inactive
CCCCCCCC(=O)OCCCCCC,outcome,[20],inactive
CCCCCCCCCC(C)=O,outcome,[20],inactive
COc1cc(/C=C/C(=O)CC(=O)/C=C/c2ccc(O)c(OC)c2)ccc1O,outcome,[20],inactive
CCCOC(=O)c1ccc(C(=O)OCCC)nc1,outcome,[20],inactive
CCCCCCCCCCCCCC(=O)OCC(O)CO (stereo not drawn),outcome,[20],inactive
C=C1C[C@H]2[C@@H]3C=C(C)C4=CC(=O)CC[C@]4(C)[C@H]3CC[C@]2(C)[C@@]1(OC(C)=O)C(C)=O,outcome,[20],inactive
CCCCCCCCCC[N+](C)(C)[O-],outcome,[20],inactive
CCN=c1cc2oc3cc(NCC)c(C)cc3c(-c3ccccc3C(=O)OCC)c-2cc1C,outcome,[20],inactive
C=CC(=C)CCCC(C)(C)OC(C)=O,outcome,[20],inactive
CCCCC1CCC(O)CC1 (stereo not drawn),outcome,[20],inactive
CC=CCO,outcome,[20],inactive
CC1=CCC2C(C1)C2(C)C (stereo not drawn),outcome,[20],inactive
C=CC(C)(CCC=C(C)C)OC(=O)C=Cc1ccccc1 (stereo not drawn),outcome,[20],inactive
O=C(c1ccccc1)c1ccc(Cl)cc1,outcome,[20],inactive
CCOC(=O)OC(=O)OCC,outcome,[20],inactive
c1ccc(Sc2ccccc2)cc1,outcome,[20],inactive
CC1(C)COCN1,outcome,[20],inactive
COc1cc(C(C)C)ccc1C,outcome,[20],inactive
c1ccc2[nH]ccc2c1,outcome,[20],inactive
CCC(CC)CO,outcome,[20],inactive
COC(C)(C)CC(C)=O,outcome,[20],inactive
COc1ccc(C(C)=O)cc1,outcome,[20],inactive
CC(C)(C)c1n[nH]c(=O)n(N)c1=O,outcome,[20],inactive
NC(=O)OCC(COC(N)=O)c1ccccc1,outcome,[20],inactive
ON(Cc1ccccc1)Cc1ccccc1,outcome,[20],inactive
O=C(NO)c1ccccc1,outcome,[20],inactive
